Test results reported in PubChem BioAssay (NCI).
The panel holds about 83,000 compounds, 20% with a hit somewhere; the sample as a whole holds those more often.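 Each cell line was grown in a 96-well plate and treated with one concentration of compound for 48 hours. Values below 10 were considered active.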 The source made the active and inactive calls.

How the values were obtained:
Assay in all cases: NCI-60 one-dose screen, 48 h (100 = growth as untreated, 0 = no growth, -100 = all killed)
Conditions in all cases: 10 µM unless noted
[1] = tested on: HT29 colon
[2] = tested on: SNB-75 CNS
[3] = tested on: SNB-19 CNS
[4] = tested on: U251 CNS
[5] = tested on: PC-3 prostate
[6] = tested on: SK-MEL-5 melanoma
[7] = tested on: UACC-62 melanoma
[8] = tested on: SK-MEL-28 melanoma
[9] = tested on: SK-MEL-2 melanoma
[10] = tested on: LOX IMVI melanoma

Measured: growth

CCCC(=O)NC(c1ccc(N(CC)CC)cc1)c1cc(C)c2cccnc2c1O (centres undefined)
active: [6] -19.8% | [7] 8.31%
inactive: [1] 36.4% | [2] 60.4% | [3] 25.1% | [4] 25.6% | [5] 39.3% | [8] 29.6% | [9] 23%

CC(C)(C)OC(=O)N1C(=O)c2c(c3c4ccccc4[nH]c3c3ccc4ccccc4c23)C1=O
inactive: [1] 51.6% | [2] 79.5% | [3] 97.2% | [4] 58.8% | [5] 42.8% | [6] 60.4% | [7] 60.3% | [8] 63.2% | [9] 42.7%

CCN1C(=S)N(c2ccccc2)C2NC(=O)N(/N=C/C=C/c3ccccc3OC)C21 (centres undefined)
inactive: [1] 98.8% | [2] 71.8% | [3] 87.6% | [4] 89.4% | [5] 90.3% | [6] 92.4% | [7] 81.7% | [9] 120%

COc1cc(OC)c(S(=O)(=O)NNC(=O)c2ccncc2)cc1C(=O)/C=C/c1ccc(C)cc1
inactive: [1] 95.1% | [2] 73% | [3] 66.7% | [4] 68.1% | [5] 45.9% | [6] 94.2% | [7] 76.2% | [8] 104% | [9] 109%

Fc1ccc(-c2nc(C(Cl)Cl)nc3cc(-c4ccccc4)nn23)cc1
inactive: [5] 31% | [6] 57% | [10] 32.4%
active: [1] -9.69% | [2] -14.7% | [3] 3.82% | [4] -53.6%

COc1ccc(/C=C2\SC(=Nc3cc(C)on3)NC2=O)cc1
inactive: [1] 108% | [2] 97% | [3] 96.4% | [4] 109% | [5] 96.7% | [6] 99.3% | [7] 95.1% | [9] 115%

COc1cc(N=Cc2sc(Nc3nccs3)nc2O)cc(OC)c1OC
inactive: [1] 109% | [2] 73.6% | [3] 78.2% | [4] 84.7% | [5] 80.9% | [6] 87.6% | [7] 75.5% | [8] 84.2% | [9] 74%

CC(=NNc1ncnc2ccccc12)c1ccc(S(C)(=O)=O)cc1
inactive: [1] 112% | [2] 103% | [3] 97.6% | [4] 117% | [5] 87.9% | [6] 101% | [7] 96.1% | [9] 112%

COC(=O)c1ccc(NC(=S)N2CCc3ccc([N+](=O)[O-])cc3C2)cc1O
inactive: [1] 109% | [2] 112% | [3] 97.6% | [4] 111% | [5] 98.7% | [6] 100% | [7] 99.2% | [8] 106% | [9] 122%

Nc1c(C(=O)Nc2ccc(C(F)(F)F)cc2)sc2nc(-c3cnccn3)cc(-c3cccs3)c12
inactive: [1] 95% | [2] 34.2% | [3] 52.2% | [4] 79.5% | [5] 42.2% | [6] 90.1% | [7] 84.6% | [9] 101%

Cn1ccnc1C(=O)/C=C/c1ccc(NC(=O)Nc2ccccc2)cc1
active: [1] 3.3% | [4] 2.77%
inactive: [2] 17.1% | [3] 21.8% | [5] 37.8% | [6] 77.9% | [7] 38.5% | [8] 75.1% | [9] 102%

COc1ccc(-c2nc3ccc(-c4nnc(SCC(=O)Nc5ccc(C(=O)/C=C/c6ccc(Cl)cc6)cc5)o4)cc3[nH]2)cc1OC
inactive: [1] 108% | [2] 106% | [3] 109% | [4] 100% | [5] 97.7% | [6] 97.6% | [7] 98% | [8] 105% | [9] 112%

Cn1ccnc1C(=O)/C=C/c1ccc(NC(=O)Nc2ccc(F)cc2)cc1
inactive: [1] 11.7% | [2] 39.3% | [3] 33.9% | [4] 20.1% | [5] 53.2% | [6] 77.8% | [7] 46.3% | [8] 75.5% | [9] 95%

COc1cc(/C=C/C(=O)c2ccc(C(F)(F)F)cc2)ccc1Oc1nc(NCCO)nc(N2CCOCC2)n1
inactive: [1] 96.2% | [2] 91.4% | [3] 87.6% | [4] 70.1% | [5] 87.2% | [6] 94% | [7] 78.7% | [8] 96.1% | [9] 98.8%

O=C1Nc2cc(Cl)ccc2/C1=C\c1ccc(OCc2ccc(Br)cc2F)cc1
active: [1] 0.627% | [2] -72.8% | [3] -41.3% | [4] -68.5% | [5] -57.1% | [6] -12.1% | [7] -74.3% | [8] -63% | [9] -42.8%
